# Measurements reported in the supplement of paper PMC10849652.
# About 7,900 targets were measured; listed, in parts, are those with a hit and a random draw of the rest. About 0.6% of all pairs of compound and target were hits. Unmarked numbers belong to inactive results.
# Tests used:
# Test in all cases: log2 fold change, soluble protein after heating vs DMSO (PISA); higher = thermal stabilisation; K562 cells, 10 uM, 30 min; active = over 0.2 and 3.5 SD of the protein, either way, in both replicates (recomputed)
# [1] = compound: COC1=CC=C(C=C1)CN2C=CC3=C2C=C(C=C3)C(=O)NO
# In short: (§1)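 Soluble protein was defined as the supernatant after 21,000xg for 90 min. It came from K562 cells at 2×10^6 cells/mL given 10 μM compound for 30 min, heated in aliquots for 3 min across 48°C-58°C, pooled, and extracted in PBS with 0.5% NP-40 at 4°C, and was quantified by TMTpro 16plex LC-MS/MS with equalised channel sums. Thermal stability against control samples, from duplicates, is reported as log2 fold change.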
# [2] = compound: CON(C)C(=O)N1N=C(c2cc(F)ccc2F)S[C@@]1(CCCN)c1ccccc1 [filanesib]
# In short: as §1
# [3] = compound: CO[C@H]1C[C@@H]2CC[C@@H](C)[C@@](O)(O2)C(=O)C(=O)N2CCCC[C@H]2C(=O)O[C@H]([C@H](C)C[C@@H]2CC[C@H](n3cnnn3)[C@H](OC)C2)CC(=O)[C@H](C)/C=C(\C)[C@@H](O)[C@@H](OC)C(=O)[C@H](C)C[C@H](C)/C=C/C=C/C=C/1C [zotarolimus]
# In short: as §1
# [4] = compound: COc1cc(C(=O)O)ccc1NC(=O)[C@@H]1N[C@@H](CC(C)(C)C)[C@](C#N)(c2ccc(Cl)cc2F)[C@H]1c1cccc(Cl)c1F [idasanutlin]
# In short: as §1
# [5] = compound: COc1cc(Nc2ncc3c(n2)-c2ccc(Cl)cc2C(c2c(F)cccc2OC)=NC3)ccc1C(=O)O [alisertib]
# In short: as §1
# [6] = compound: COc1cc2nc(-c3cc(F)ccc3O)nc(N[C@@H]3CNC[C@H]3C(C)(C)O)c2cc1OC
# In short: as §1
# [7] = compound: COc1cc2ncnc(Nc3ccc(F)c(Cl)c3)c2cc1OCCCN1CCOCC1 [gefitinib]
# In short: as §1
# [8] = compound: COc1cccc2cc(-c3nc([C@H]4CC[C@H](C(=O)O)CC4)n4ncnc(N)c34)[nH]c12
# In short: as §1
# [9] = compound: CS(=O)(=O)CCNCc1ccc(-c2ccc3ncnc(Nc4ccc(OCc5cccc(F)c5)c(Cl)c4)c3c2)o1 [lapatinib]
# In short: as §1
# [10] = compound: CS(=O)(=O)N1CCN(Cc2cc3nc(-c4cccc5[nH]ncc45)nc(N4CCOCC4)c3s2)CC1 [pictilisib]
# In short: as §1
# Sequence of UniProt Q07157 (Q07157 whole entry, looked up): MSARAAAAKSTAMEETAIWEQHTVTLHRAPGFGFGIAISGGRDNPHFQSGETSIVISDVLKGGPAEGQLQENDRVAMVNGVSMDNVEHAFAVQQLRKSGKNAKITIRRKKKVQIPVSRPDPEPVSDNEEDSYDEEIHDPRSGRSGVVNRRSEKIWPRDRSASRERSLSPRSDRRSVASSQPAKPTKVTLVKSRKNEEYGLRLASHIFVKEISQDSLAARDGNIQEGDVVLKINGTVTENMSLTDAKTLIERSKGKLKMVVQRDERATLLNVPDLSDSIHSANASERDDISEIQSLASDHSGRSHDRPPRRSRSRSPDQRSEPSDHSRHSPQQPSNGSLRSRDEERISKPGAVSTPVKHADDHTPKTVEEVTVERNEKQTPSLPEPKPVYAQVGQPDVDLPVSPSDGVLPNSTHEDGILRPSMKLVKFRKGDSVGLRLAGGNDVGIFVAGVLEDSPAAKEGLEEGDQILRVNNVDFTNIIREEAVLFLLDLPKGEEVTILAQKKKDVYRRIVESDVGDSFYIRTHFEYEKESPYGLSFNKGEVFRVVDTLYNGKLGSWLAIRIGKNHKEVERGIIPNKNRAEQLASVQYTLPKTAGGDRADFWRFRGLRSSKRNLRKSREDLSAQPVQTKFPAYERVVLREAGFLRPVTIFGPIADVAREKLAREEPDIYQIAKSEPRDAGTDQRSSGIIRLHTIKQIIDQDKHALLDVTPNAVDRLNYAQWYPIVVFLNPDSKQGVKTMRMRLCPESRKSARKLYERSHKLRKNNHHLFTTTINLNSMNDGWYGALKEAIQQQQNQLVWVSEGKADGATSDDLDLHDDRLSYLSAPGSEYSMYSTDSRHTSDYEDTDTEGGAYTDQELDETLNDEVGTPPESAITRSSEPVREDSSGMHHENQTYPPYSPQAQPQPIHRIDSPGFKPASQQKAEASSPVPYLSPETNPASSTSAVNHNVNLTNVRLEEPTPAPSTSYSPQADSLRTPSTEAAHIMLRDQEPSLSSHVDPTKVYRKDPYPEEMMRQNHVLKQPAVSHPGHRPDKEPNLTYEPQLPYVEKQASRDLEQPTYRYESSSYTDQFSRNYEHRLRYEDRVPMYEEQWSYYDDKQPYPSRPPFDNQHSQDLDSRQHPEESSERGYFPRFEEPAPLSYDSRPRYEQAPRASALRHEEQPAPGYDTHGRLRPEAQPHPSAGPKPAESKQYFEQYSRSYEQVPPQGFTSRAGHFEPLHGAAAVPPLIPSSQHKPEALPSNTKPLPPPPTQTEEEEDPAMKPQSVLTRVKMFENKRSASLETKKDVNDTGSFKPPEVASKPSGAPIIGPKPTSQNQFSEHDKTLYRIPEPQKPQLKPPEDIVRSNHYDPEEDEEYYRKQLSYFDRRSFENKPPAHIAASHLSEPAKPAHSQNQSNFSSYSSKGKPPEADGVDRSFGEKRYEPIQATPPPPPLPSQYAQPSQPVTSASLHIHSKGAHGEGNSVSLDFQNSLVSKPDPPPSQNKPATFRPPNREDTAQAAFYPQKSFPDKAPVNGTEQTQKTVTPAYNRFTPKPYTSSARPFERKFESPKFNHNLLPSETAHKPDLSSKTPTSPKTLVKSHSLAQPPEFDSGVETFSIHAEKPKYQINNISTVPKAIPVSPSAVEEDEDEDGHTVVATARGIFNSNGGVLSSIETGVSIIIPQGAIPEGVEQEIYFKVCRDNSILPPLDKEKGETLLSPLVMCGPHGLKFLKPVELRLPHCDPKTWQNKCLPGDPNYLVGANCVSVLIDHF
# Sequence of UniProt Q9NZ01 (Q9NZ01 whole entry, looked up): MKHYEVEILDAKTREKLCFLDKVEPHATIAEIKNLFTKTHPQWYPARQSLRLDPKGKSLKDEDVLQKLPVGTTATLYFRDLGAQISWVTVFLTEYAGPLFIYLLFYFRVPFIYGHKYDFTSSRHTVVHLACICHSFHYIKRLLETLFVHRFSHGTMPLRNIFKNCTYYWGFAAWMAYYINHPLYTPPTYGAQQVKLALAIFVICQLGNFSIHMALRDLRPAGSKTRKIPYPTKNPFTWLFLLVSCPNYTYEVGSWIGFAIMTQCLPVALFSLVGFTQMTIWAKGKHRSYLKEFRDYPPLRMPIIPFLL
# Sequence of UniProt Q9NVC3 (Q9NVC3 whole entry, looked up): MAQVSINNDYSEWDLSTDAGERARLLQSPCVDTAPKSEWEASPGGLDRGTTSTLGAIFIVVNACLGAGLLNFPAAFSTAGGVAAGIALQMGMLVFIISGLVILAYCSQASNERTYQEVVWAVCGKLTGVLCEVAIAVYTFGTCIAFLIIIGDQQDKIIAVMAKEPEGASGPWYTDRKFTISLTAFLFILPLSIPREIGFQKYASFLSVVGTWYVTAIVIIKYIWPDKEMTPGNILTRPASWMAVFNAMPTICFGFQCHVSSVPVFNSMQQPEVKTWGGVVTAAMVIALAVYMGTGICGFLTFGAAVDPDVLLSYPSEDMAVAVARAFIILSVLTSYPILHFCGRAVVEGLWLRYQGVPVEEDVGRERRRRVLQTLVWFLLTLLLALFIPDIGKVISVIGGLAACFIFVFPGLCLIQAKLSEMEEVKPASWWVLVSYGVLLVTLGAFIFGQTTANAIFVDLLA
# Sequence of UniProt O60264 (O60264 whole entry, looked up): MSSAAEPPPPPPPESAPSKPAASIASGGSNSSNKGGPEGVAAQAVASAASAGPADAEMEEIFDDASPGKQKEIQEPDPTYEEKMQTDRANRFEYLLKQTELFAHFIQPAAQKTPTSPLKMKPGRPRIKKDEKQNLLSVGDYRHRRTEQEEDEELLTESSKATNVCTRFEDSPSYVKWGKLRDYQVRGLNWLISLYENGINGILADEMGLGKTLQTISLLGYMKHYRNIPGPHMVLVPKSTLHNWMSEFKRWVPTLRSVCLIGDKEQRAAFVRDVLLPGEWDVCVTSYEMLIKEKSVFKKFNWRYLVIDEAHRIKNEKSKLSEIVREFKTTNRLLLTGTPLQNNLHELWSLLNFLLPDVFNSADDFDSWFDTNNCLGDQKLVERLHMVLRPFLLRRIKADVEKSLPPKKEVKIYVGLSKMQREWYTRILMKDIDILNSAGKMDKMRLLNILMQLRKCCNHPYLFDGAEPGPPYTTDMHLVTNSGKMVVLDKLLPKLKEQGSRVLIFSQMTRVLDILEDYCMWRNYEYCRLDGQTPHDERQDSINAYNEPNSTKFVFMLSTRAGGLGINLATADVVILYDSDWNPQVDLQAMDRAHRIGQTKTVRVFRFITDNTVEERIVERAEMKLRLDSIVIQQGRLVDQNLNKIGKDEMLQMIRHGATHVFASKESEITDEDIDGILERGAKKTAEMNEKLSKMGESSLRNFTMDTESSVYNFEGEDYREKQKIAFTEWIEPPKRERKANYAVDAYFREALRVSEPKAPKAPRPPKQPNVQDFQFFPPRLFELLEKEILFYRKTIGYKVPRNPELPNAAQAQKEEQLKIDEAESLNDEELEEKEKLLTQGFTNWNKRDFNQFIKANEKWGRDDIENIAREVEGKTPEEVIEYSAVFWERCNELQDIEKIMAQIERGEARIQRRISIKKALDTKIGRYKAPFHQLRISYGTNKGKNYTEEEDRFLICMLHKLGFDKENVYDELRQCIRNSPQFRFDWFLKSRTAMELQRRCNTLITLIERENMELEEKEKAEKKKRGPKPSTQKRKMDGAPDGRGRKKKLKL
# Sequence of UniProt Q9BUA3 (Q9BUA3 whole entry, looked up): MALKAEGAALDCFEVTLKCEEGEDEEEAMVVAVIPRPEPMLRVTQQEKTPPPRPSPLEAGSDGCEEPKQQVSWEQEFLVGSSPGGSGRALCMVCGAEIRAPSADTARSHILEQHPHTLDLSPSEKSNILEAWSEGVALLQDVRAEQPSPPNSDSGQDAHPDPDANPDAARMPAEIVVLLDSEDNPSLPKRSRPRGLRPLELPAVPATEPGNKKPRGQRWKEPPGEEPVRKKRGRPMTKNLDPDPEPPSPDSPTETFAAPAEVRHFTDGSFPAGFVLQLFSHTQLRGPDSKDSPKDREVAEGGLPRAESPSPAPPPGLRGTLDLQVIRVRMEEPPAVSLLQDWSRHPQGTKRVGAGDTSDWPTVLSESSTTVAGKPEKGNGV
# Sequence of UniProt Q15796 (Q15796 whole entry, looked up): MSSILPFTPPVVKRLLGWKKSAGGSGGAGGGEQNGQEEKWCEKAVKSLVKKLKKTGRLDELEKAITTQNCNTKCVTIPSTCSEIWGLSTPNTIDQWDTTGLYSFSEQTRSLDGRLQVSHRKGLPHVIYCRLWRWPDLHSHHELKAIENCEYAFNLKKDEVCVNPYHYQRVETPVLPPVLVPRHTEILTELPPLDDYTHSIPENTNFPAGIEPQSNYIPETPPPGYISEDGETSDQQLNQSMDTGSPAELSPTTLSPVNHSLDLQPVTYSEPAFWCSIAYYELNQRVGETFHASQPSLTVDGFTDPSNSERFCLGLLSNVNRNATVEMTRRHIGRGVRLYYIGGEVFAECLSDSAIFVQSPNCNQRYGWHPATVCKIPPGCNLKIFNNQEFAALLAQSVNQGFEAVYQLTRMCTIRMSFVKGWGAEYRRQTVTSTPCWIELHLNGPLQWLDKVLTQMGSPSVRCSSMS
# Sequence of UniProt P35270 (P35270 whole entry, looked up): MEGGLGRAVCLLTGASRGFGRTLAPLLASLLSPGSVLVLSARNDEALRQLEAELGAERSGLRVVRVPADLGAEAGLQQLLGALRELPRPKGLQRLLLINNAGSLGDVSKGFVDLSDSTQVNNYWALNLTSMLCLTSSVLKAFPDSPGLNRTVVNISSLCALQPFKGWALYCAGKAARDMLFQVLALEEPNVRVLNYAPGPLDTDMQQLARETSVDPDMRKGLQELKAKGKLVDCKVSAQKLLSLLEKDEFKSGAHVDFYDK
# Sequence of UniProt Q96DI7 (Q96DI7 whole entry, looked up): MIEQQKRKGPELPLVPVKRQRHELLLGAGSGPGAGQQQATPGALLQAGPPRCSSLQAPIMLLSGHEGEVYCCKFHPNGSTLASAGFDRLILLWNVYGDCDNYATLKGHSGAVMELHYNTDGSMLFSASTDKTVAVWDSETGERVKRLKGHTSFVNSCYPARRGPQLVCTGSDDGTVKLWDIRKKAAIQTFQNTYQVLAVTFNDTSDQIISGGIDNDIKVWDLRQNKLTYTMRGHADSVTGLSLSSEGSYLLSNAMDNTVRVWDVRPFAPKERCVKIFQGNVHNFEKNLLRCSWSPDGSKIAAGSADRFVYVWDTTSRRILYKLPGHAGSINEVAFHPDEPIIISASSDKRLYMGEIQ
Target,log2 fold change [1],log2 fold change [2],log2 fold change [3],log2 fold change [4],log2 fold change [5],log2 fold change [6],log2 fold change [7],log2 fold change [8],log2 fold change [9],log2 fold change [10]
TBC1D10B (UniProt Q4KMP7),-0.001,0.062,0.011,0.032,-0.088,-0.088,0.008,-0.042,0.041,-0.002
SNRNP27 (UniProt Q8WVK2),-0.075,0.03,-0.156,0.121,-0.003,-0.015,-0.011,0.135,0.005,-0.009
STK17B (UniProt O94768),0.01,–,–,–,–,–,–,–,–,–
SMAP (UniProt O00193),-0.046,-0.154,-0.018,0.005,-0.01,0.02,0.033,0.051,-0.013,-0.016
TJP1 (UniProt Q07157),0.02,0.035,0.03,0.001,-0.059,0.005,0.038,0.055,-0.006,0.017
SPINDOC (UniProt Q9BUA3),0.165,0.221,-0.02,0.008,-0.113,0.145,0.073,0.017,-0.045,-0.117
SMARCA5 (UniProt O60264),0.047,0.047,0.043,0.059,-0.064,-0.049,0.073,-0.144,-0.017,0.004
SPR (UniProt P35270),0.794 (active),-0.087,0,-0.225,-0.051,-0.039,-0.008,0.021,-0.031,0.681 (active)
SYMPK (UniProt Q92797),0.069,-0.102,0.07,-0.127,0.047,0.036,0.107,0.025,-0.045,0.155
STARD3NL (UniProt O95772),-0.005,-0.082,-0.054,-0.19,-0.056,0.095,0.048,0.075,-0.048,0.024
SNRNP40 (UniProt Q96DI7),-0.039,0.08,-0.015,0.007,-0.054,0.191,-0.052,0.025,0.02,0.295 (active)
STEAP3 isoform 2 (UniProt Q658P3),-0.028,-0.014,-0.06,-0.11,-0.028,0.035,-0.01,0.025,0.013,0.227 (active)
TECR (UniProt Q9NZ01),-0.031,-0.169,-0.041,-0.111,-0.028,-0.102,-0.027,0.034,-0.012,-0.102
ST6GAL1 (UniProt P15907),0.013,0.224 (active),0.051,0.066,-0.085,0.046,0.095,-0.003,0.116,0.063
SMAD2 (UniProt Q15796),-0.011,0.091,0.043,0,0.032,-0.016,0.117,-0.032,0.043,0.102
SUPT16H (UniProt Q9Y5B9),0.106,-0.026,0.104,-0.057,0.12,-0.036,0.062,-0.023,0.035,0.011

Target,log2 fold change [1],log2 fold change [2],log2 fold change [3],log2 fold change [4],log2 fold change [5],log2 fold change [6],log2 fold change [7],log2 fold change [8],log2 fold change [9],log2 fold change [10]
STAM2 (UniProt O75886),-0.006,0.059,-0.018,-0.06,0.015,0.001,0.002,-0.066,-0.018,0.055
SNX12 isoform 1 (UniProt Q9UMY4),-0.029,-0.027,-0.007,0.039,0.005,-0.008,0.035,0.09,-0.006,-0.002
SLC27A2 (UniProt O14975),0.089,-0.033,0.032,0.257,-0.034,0.046,0.156,-0.052,0.112,0.034
STXBP5 (UniProt Q5T5C0),-0.012,-0.039,0,-0.022,-0.084,0.015,-0.006,0.003,0.023,-0.038
TIMM44 (UniProt O43615),0,-0.229,0.027,-0.042,-0.021,-0.296 (active),-0.135,0.017,-0.073,-0.041
SLIRP (UniProt Q9GZT3),0.088,-0.429 (active),-0.054,0.041,-0.08,-0.648 (active),0.041,0.023,-0.042,-0.15
SLC7A6OS (UniProt Q96CW6),-0.085,0.006,0.046,-0.034,-0.073,-0.072,0.007,-0.037,0.038,0.019
SMPD4 isoform 4 (UniProt Q9NXE4),0.051,-0.223,0.011,-0.049,0.145,-0.109,0.02,-0.043,-0.013,-0.034
STX7 (UniProt O15400),0.065,-0.071,0.027,-0.023,-0.048,0.013,-0.01,0.045,-0.002,-0.118
SMARCE1 (UniProt Q969G3),0.035,0.058,0.052,0.013,-0.21,-0.07,0.066,0.206,0.038,-0.062
TAX1BP1 (UniProt Q86VP1),-0.03,-0.043,-0.009,0.069,0.007,-0.052,0.001,0.033,-0.012,0.044
SLC38A7 (UniProt Q9NVC3),-0.042,-0.098,0.095,-0.077,-0.136,0.01,0.035,0.069,-0.057,0.022
TBC1D15 isoform 3 (UniProt Q8TC07),-0.063,0,0.039,-0.058,-0.052,-0.065,0.015,-0.06,0.032,-0.009
STRN (UniProt O43815),-0.002,-0.002,0.052,-0.018,-0.083,-0.003,0.02,0.017,0.015,0.006
TBK1 (UniProt Q9UHD2),-0.06,0.05,-0.037,0.046,0.064,0.087,-0.098,0.08,-0.018,0.009
